Laboratory results published in PubChem BioAssay AID1159580 (chemical genetic matrix, 2015).
Values joined by “and” are separate entries in the source; they are usually repeats but may differ in a detail not shown here. Equal values may be shown once. Out of some 5,500 compounds screened, about 2,000 (36%) were called active. Inconclusive results (about 18%) are left out. Cut-off read from the data, not from the text of the source: active = normalized growth mostly below about 0.91 (no sharp cut-off); inconclusive = no clear call, values can overlap the other calls; inactive = mostly above about 0.92. Some of the results follow.

Assay: chemical genetic growth profiling, strain panel (AID 1159580);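 note: tested at 20 µM; growth read once vehicle control cultures reached saturation at 30 °C; 1 = growth at the plate median or of vehicle wells; lower values mean less growth of the strain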
Details: S. cerevisiae deletion strains, growth OD
[1] = locus YAL013W, strain DEP1, hits give low values
[2] = locus YMR263W, strain SAP30, hits give low values
[3] = locus YMR307W, strain GAS1, hits give low values
[4] = locus YNL153C, strain GIM3, hits give low values
[5] = locus YPL241C, strain CIN2, hits give low values
[6] = locus YAL040C, strain CLN3, hits give low values
[7] = locus YCL061C, strain MRC1 (second series), hits give low values
[8] = locus YDR150W, strain NUM1, hits give low values
[9] = locus YER002W, strain NOP16, hits give low values
[10] = locus YGR078C, strain PAC10, hits give low values
[11] = locus YJR075W, strain HOC1, hits give low values
[12] = locus YNL175C, strain NOP13, hits give low values
[13] = locus YNL197C, strain WHI3, hits give low values
[14] = locus YNL224C, strain SQS1, hits give low values
[15] = locus YOR083W, strain WHI5 (second series), hits give low values

Measured: normalized growth

c1ccc2c(c1)sc1ccccc12
inactive: locus YAL021C, strain ccr4, hits give low values 1.02 | locus YBR021W, strain FUR4, hits give low values 1.03 | locus YBR171W, strain sec66, hits give low values 0.912 | locus YBR229C, strain ROT2, hits give low values 1 | locus YBR279W, strain paf1, hits give low values 0.952 | locus YCL029C, strain bik1, hits give low values 0.973 | locus YDL035C, strain GPR1, hits give low values 0.99 | locus YDL040C, strain nat1, hits give low values 0.942 | locus YDL074C, strain BRE1, hits give low values 0.97 | locus YDL101C, strain DUN1, hits give low values 0.96 | locus YDL134C, strain PPH21, hits give low values 0.938 | locus YDL185W, strain tfp1, hits give low values 0.986 | locus YDL192W, strain arf1, hits give low values 0.959 | locus YDR069C, strain doa4, hits give low values 1.02 | locus YDR101C, strain arx1, hits give low values 0.955 | locus YDR159W, strain sac3, hits give low values 0.869 | locus YDR162C, strain NBP2, hits give low values 0.883 | locus YDR195W, strain ref2 1.09 | locus YDR388W, hits give low values 0.971 | locus YDR502C, strain sam2, hits give low values 0.928 | locus YEL037C, strain rad23, hits give low values 0.933 | locus YEL061C, strain CIN8, hits give low values 0.991 | locus YER016W, strain bim1, hits give low values 0.957 | locus YER110C, hits give low values 0.97 | locus YER155C, strain BEM2, hits give low values 0.946 | locus YER167W, strain BCK2, hits give low values 0.96 | locus YFR010W, strain ubp6, hits give low values 0.976 | locus YGL078C, strain dbp3, hits give low values 0.973 | locus YGL086W, strain mad1, hits give low values 0.941 | locus YGL167C, strain pmr1, hits give low values 0.937 | locus YGL248W, strain PDE1, hits give low values 0.898 | locus YGR135W, strain pre9, hits give low values 0.929 | locus YGR229C, strain SMI1, hits give low values 0.917 | locus YGR252W, strain gcn5, hits give low values 1.02 | locus YHR027C, strain rpn1, hits give low values 0.922 | locus YHR030C, strain SLT2, hits give low values 0.978 and 0.997 | locus YHR079C, strain IRE1 (second series), hits give low values 0.957 | locus YHR079C, strain IRE1, hits give low values 0.996 | locus YHR094C, strain hxt1, hits give low values 0.972 | locus YHR129C, strain ARP1, hits give low values 0.981 | locus YHR200W, strain rpn10, hits give low values 0.97 | locus YIL066C, strain RNR3, hits give low values 0.994 | locus YIL073C, strain SPO22, hits give low values 0.951 | locus YIL125W, strain kgd1, hits give low values 0.962 | locus YIR030C, strain dcg1, hits give low values 0.957 | locus YJL095W, strain BCK1, hits give low values 0.834 and 1.01 | locus YJL115W, strain asf1, hits give low values 0.921 | locus YJL134W, strain LCB3, hits give low values 0.995 | locus YJL154C, strain vps35, hits give low values 0.924 | locus YJL168C, strain set2, hits give low values 0.97 | locus YJL187C, strain SWE1 (second series), hits give low values 0.957 | locus YJR043C, strain POL32, hits give low values 0.99 | locus YJR066W, strain TOR1, hits give low values 0.974 | locus YKL009W, strain mrt4, hits give low values 0.966 | locus YKL068W, hits give low values 0.973 | locus YKL085W, strain MDH1 (second series), hits give low values 0.971 | locus YKL085W, strain MDH1, hits give low values 0.971 | locus YLL041C, strain sdh2, hits give low values 0.935 | locus YLR039C, strain RIC1, hits give low values 0.735 | locus YLR058C, strain SHM2, hits give low values 0.968 | locus YLR102C, strain apc9, hits give low values 0.974 | locus YLR113W, strain HOG1, hits give low values 1.02 | locus YLR262C, strain YPT6, hits give low values 0.656 | locus YLR268W, strain sec22, hits give low values 0.897 | locus YLR330W, strain CHS5, hits give low values 0.95 | locus YLR342W, strain FKS1 (second series), hits give low values 1.03 | locus YLR342W, strain FKS1, hits give low values 0.959 | locus YLR357W, strain rsc2, hits give low values 0.909 | locus YLR370C, strain arc18, hits give low values 0.929 | locus YLR384C, strain iki3, hits give low values 0.939 | locus YML016C, strain PPZ1, hits give low values 0.988 | locus YML124C, strain tub3, hits give low values 0.971 | locus YMR078C, strain ctf18, hits give low values 0.967 | locus YMR231W, strain pep5, hits give low values 0.967 | [2] 0.954 | [3] 0.869 | locus YNL067W, strain RPL9B, hits give low values 0.955 | locus YNL128W, strain TEP1, hits give low values 0.965 | locus YNL183C, strain NPR1, hits give low values 0.96 | locus YNL209W, strain ssb2, hits give low values 0.948 | locus YNL233W, strain BNI4, hits give low values 0.873 | locus YNL250W, strain rad50, hits give low values 0.974 | locus YNL271C, strain bni1, hits give low values 0.95 | locus YNL298W, strain CLA4, hits give low values 0.929 | locus YNR052C, strain pop2, hits give low values 0.991 | locus YOL012C, strain htz1 0.804 | locus YOL147C, strain pex11, hits give low values 0.953 | locus YOR061W, strain CKA2, hits give low values 0.994 | locus YOR069W, strain VPS5, hits give low values 0.996 | locus YOR070C, strain gyp1, hits give low values 0.937 | locus YOR080W, strain dia2, hits give low values 0.948 | locus YOR136W, strain idh2, hits give low values 0.951 | locus YOR144C, strain elg1, hits give low values 0.972 | locus YOR231W, strain MKK1, hits give low values 1.03 | locus YOR270C, strain vph1, hits give low values 1.02 | locus YOR290C, strain snf2, hits give low values 0.891 | locus YOR316C, strain cot1, hits give low values 0.966 | locus YPL240C, strain hsp82, hits give low values 0.934 | [5] 0.999 | locus YPL256C, strain CLN2, hits give low values 0.984 | locus YPR119W, strain clb2, hits give low values 0.965 | locus YPR141C, strain kar3, hits give low values 0.959 | locus YPR163C, strain tif3, hits give low values 0.983 | locus YPR167C, strain met16, hits give low values 0.972
active: [1] 0.807 | locus YAL026C, strain drs2, hits give low values 0.832 | locus YAL030W, strain snc1, hits give low values 0.851 | locus YBL061C, strain skt5, hits give low values 0.811 | locus YBR009C, strain hhf1, hits give low values 0.734 | locus YBR023C, strain chs3, hits give low values 0.867 | locus YBR231C, strain swc5, hits give low values 0.86 | locus YCL011C, strain gbp2, hits give low values 0.815 | locus YCL016C, strain dcc1, hits give low values 0.877 | locus YCL069W, strain vba3, hits give low values 0.778 | locus YCR088W, strain abp1, hits give low values 0.905 | locus YDL005C, strain med2, hits give low values 0.906 | locus YDR001C, strain nth1, hits give low values 0.894 | locus YDR137W, strain rgp1, hits give low values 0.427 | locus YDR297W, strain sur2, hits give low values 0.842 | locus YDR318W, strain mcm21, hits give low values 0.912 | locus YDR334W, strain swr1, hits give low values 0.871 | locus YDR335W, strain msn5, hits give low values 0.781 | locus YDR392W, strain spt3, hits give low values 0.588 | locus YEL003W, strain gim4, hits give low values 0.572 | locus YEL061C, strain CIN8 (second series), hits give low values 0.8 | locus YER015W, strain faa2, hits give low values 0.765 | locus YER111C, strain swi4, hits give low values 0.823 | locus YER155C, strain BEM2 (second series), hits give low values 0.223 | locus YGL173C, strain kem1, hits give low values 0.827 | locus YGL227W, strain vid30, hits give low values 0.809 | locus YGL240W, strain doc1, hits give low values 0.778 | locus YGL253W, strain hxk2, hits give low values 0.854 | locus YHR013C, strain ard1, hits give low values 1.25 [resistant] | locus YHR142W, strain chs7, hits give low values 0.597 | locus YJL092W, strain hpr5, hits give low values 0.841 | locus YJL095W, strain BCK1 (second series), hits give low values 0.834 | locus YJL129C, strain trk1, hits give low values 0.802 | locus YJL164C, strain tpk1, hits give low values 0.802 | locus YJL166W, strain qcr8, hits give low values 0.652 | locus YJL187C, strain SWE1, hits give low values 0.882 | locus YKL160W, strain elf1, hits give low values 0.845 | locus YKR001C, strain vps1, hits give low values 0.812 | locus YKR026C, strain gcn3, hits give low values 0.835 | locus YKR091W, strain srl3, hits give low values 0.924 | locus YLL001W, strain dnm1, hits give low values 0.768 | locus YLL026W, hits give low values 0.814 | locus YLR027C, strain aat2, hits give low values 0.757 | locus YLR221C, strain rsa3, hits give low values 0.779 | locus YLR258W, strain gsy2, hits give low values 0.891 | locus YLR262C, strain YPT6 (second series), hits give low values 0.315 | locus YLR320W, strain mms22, hits give low values 0.662 | locus YLR371W, strain rom2, hits give low values 0.854 | locus YLR418C, strain cdc73, hits give low values 0.785 | locus YML032C, strain rad52, hits give low values 0.9 | locus YML120C, strain ndi1, hits give low values 0.749 | locus YMR058W, strain fet3, hits give low values 0.774 | locus YMR125W, strain sto1, hits give low values 0.844 | locus YMR129W, hits give low values 0.909 | locus YMR205C, strain PFK2, hits give low values 0.737 | locus YMR223W, strain ubp8, hits give low values 0.86 | locus YNL071W, strain lat1, hits give low values 0.613 | [4] 0.728 | locus YNL248C, strain rpa49, hits give low values 0.748 | locus YNL307C, strain MCK1, hits give low values 0.849 | locus YNL322C, strain KRE1 (second series), hits give low values 0.894 | locus YNR049C, strain mso1, hits give low values 0.915 | locus YOR001W, strain rrp6, hits give low values 0.714 | locus YOR083W, strain WHI5, hits give low values 0.812 | locus YOR106W, strain vam3, hits give low values 0.727 | locus YOR184W, strain ser1, hits give low values 0.676 | locus YOR265W, strain rbl2, hits give low values 0.873 | locus YPL051W, strain arl3, hits give low values 0.776 | locus YPL078C, strain atp4, hits give low values 0.691 | locus YPL106C, strain sse1, hits give low values 0.778 | strain wtn01, hits give low values 0.893

Cc1sc2ccccc2c1CC1=NCCN1
inactive: [6] 0.972 | [7] 0.993 | [8] 0.995 | [9] 0.988 | [10] 1 | [11] 1.01 | [2] 1 | [12] 1.03 | [13] 1 | [14] 1 | [15] 0.982 | [5] 1

NC(Cc1ccc(N(CCCl)CCCl)cc1)C(=O)O (configuration not stated)
inactive: [1] 0.981 | [6] 0.995 | [7] 0.996 | [8] 1.01 | locus YDR363W, strain ESC2, hits give low values 0.986 | [9] 0.974 | [10] 0.976 | [11] 1 | [2] 0.997 | [3] 1 | [4] 1.04 | [12] 0.977 | [13] 0.983 | [14] 1.01 | [15] 0.993
